Measured values published in PubChem BioAssay (Tox21).
Several values for one entry are separate records, joined by “and”; a condition that tells them apart may be missing. Identical values can stand only once. Some structures have more than one record in an assay (separate samples or runs), and their calls can disagree. Activity calls are given as the source filed them. Entries that show only a call come without a potency. Unless noted, the call rests on the fitted dose curve; in most records, active means well fitted curve in the direction sought with a large enough effect in the repeat runs; inconclusive means weak or mixed curves; inactive means no such curve, though single readings can be large; an effect the other way counts as inactive or inconclusive.

Assays:
[1] = qHTS assay to identify small molecule antagonists of the thyroid receptor (TR) signaling pathway - cell viability counter screen (AID 743064); further: nearly all actives have a fitted effect of over 50% in size
Procedure, shortened: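 Viability of T3-stimulated (1 nM final) GH3.TRE-Luc cells is measured by CellTiter-Fluor fluorescence after 23.5 h compound exposure at 37 °C plus 30 min reagent incubation.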

[2] = qHTS assay to identify small molecule antagonists of the thyroid receptor (TR) signaling pathway (AID 743065); further: nearly all actives have a fitted effect of over 55% in size
Procedure, shortened: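 Antagonism measured as loss of luciferase signal in GH3 cells stably carrying a TRE-luciferase reporter, co-treated with compound and T3 (1 nM final) for 23.5 h at 37 C. Viability was read in the same well by CellTiter-Fluor.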

[3] = test system: thyroid hormone receptor (rat, GH3 cells); assay: qHTS assay to identify small molecule agonists of the thyroid receptor (TR) signaling pathway (AID 743066; calls by dose curve)
[4] = target: Estrogen receptor (Homo sapiens) (UniProt P03372); assay: qHTS assay to identify small molecule antagonists of the estrogen receptor alpha (ER-alpha) signaling pathway (AID 743069; active means well fitted curve in the direction sought with a large enough effect in the signal ratio in the repeat runs, not every such curve was filed as active; inconclusive means weak or mixed curves, or effect the other way; inactive means no such curve, though single readings can be large or run the other way; the % refers to the signal ratio)
Procedure, shortened: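 Compound effects are measured against 17beta-estradiol stimulation in HEK293 cells with a UAS-controlled beta-lactamase reporter for ER-alpha. Exposure lasts 18 hr at 37C; LiveBLAzer B/G FRET substrate follows for 2 hr at room temperature.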

[5] = qHTS assay to identify small molecule antagonists of the estrogen receptor alpha (ER-alpha) signaling pathway - cell viability counter screen (AID 743074; calls by dose curve;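 further: HEK293 cells carrying ER-alpha-UAS-bla reporter stimulated with 17beta-estradiol; nearly all actives have a fitted effect of over 45% in size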)
[6] = target: Estrogen receptor (Homo sapiens) (UniProt P03372); assay: qHTS assay to identify small molecule agonists of the estrogen receptor alpha (ER-alpha) signaling pathway (AID 743075; calls by dose curve)
[7] = target: Estrogen receptor (Homo sapiens) (UniProt P03372); assay: qHTS assay to identify small molecule agonists of the estrogen receptor alpha (ER-alpha) signaling pathway using the BG1 cell line (AID 743079); further: nearly all actives have a fitted effect of over 20% in size
[8] = qHTS assay to identify small molecule antagonists of the estrogen receptor alpha (ER-alpha) signaling pathway using the BG1 cell line (AID 743080; calls by dose curve;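 further: BG1 cells stimulated with 17beta-estradiol alongside compound; nearly all actives have a fitted effect of over 25% in size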); conditions: BG1Luc4E2 ERE-luciferase antagonist mode, luminescence; activity change, negative = inhibition: at 70.3 µM (top of the series)
Procedure, shortened: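 Seeding, 24 h rest, compound transfer from DMSO, 17beta-estradiol addition, 21.5 h incubation, CellTiter-Fluor (30 min, 37 C), then ONE-Glo (30 min, room temperature): this sequence was run on BG1-Luc-4E2 reporter cells.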

[9] = qHTS assay to identify small molecule antagonists of the estrogen receptor alpha (ER-alpha) signaling pathway using the BG1 cell line - cell viability counter screen (AID 743081);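 further: compound given together with 17beta-estradiol as the ER stimulus; nearly all actives have a fitted effect of over 45% in size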
Aromatase (Homo sapiens) = Aromatase (Homo sapiens) (UniProt P11511); assay: qHTS assay to identify aromatase inhibitors (AID 743083); further: nearly all actives have a fitted effect of over 55% in size
Potency means the concentration at half of the fitted maximal effect.

Aromatase (Homo sapiens), sequence (P11511 whole entry, looked up): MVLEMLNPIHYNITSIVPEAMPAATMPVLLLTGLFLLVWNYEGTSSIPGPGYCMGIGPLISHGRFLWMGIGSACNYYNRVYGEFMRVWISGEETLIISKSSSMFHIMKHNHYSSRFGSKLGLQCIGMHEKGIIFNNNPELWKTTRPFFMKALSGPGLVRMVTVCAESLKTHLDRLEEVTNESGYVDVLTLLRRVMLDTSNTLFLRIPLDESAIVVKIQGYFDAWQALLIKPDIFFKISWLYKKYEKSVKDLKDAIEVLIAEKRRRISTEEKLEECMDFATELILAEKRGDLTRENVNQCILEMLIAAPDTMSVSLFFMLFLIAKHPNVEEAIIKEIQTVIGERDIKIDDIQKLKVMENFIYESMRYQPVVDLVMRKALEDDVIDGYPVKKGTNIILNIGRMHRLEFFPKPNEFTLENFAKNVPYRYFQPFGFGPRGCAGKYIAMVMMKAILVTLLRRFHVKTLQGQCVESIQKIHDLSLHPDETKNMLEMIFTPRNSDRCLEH
Estrogen receptor (Homo sapiens), sequence (P03372 whole entry, looked up): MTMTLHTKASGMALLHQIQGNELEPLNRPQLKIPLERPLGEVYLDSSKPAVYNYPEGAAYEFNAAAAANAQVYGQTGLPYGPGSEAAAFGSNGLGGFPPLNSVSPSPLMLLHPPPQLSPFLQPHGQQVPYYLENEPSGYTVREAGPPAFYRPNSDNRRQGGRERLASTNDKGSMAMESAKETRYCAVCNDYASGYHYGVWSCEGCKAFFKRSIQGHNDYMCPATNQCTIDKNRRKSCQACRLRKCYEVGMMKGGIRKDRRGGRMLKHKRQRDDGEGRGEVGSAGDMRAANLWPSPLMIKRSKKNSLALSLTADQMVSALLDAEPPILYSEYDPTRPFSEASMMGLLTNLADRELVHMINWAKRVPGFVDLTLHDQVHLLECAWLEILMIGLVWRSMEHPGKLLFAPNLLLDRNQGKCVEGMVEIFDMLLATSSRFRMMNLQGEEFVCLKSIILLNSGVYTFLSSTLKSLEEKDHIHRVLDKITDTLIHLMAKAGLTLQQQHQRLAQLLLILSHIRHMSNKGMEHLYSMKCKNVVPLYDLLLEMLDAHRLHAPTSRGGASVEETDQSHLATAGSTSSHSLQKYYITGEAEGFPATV

| Compound | Potency [1] | Potency [2] | Potency [3] | Potency [4] | Potency [5] | Potency [6] | Potency [7] | Potency [8] | Potency [9] | Potency (Aromatase (Homo sapiens)) | activity change, negative = inhibition [8] |
| --- | --- | --- | --- | --- | --- | --- | --- | --- | --- | --- | --- |
| CCOc1ccc(NC(C)=O)cc1 | inactive | inactive | inactive | inactive | inactive | inactive | inactive | inactive | inactive | inactive | – |
| CCCC[P+](CCCC)(CCCC)CCCC | inactive | inactive | inactive | – | inactive | – | – | – | inactive | inactive | – |
| CN(C)CCOC(c1ccccc1)c1ccccc1 | 26.6 µM (active) and 19.4 µM (active) | 26.6 µM (active) and 48.6 µM (active) | inactive | inactive | inactive and 9.52 µM (active) | inactive | inactive | inactive | inactive | – | – |
| Nc1ccc(O)c([N+](=O)[O-])c1 | 45.7 µM (active) | inactive | inactive | – | – | inactive | inactive | inactive | 34 µM (active) | inactive | – |
| CC(=O)CC(c1ccccc1)c1c(O)c2ccccc2oc1=O (configuration not stated) | inactive | inactive | inactive | – | inactive | – | – | – | inactive | – | – |
| CCCc1cc(=O)[nH]c(=S)[nH]1 | inactive | inactive | inactive | inactive | inactive | inactive | 26.6 µM (active) and inactive | inactive | inactive | inactive | – |
| Nc1ccc([N+](=O)[O-])cc1O | 36.4 µM (active) | 48.6 µM (active) | inactive | inactive | – | inactive | inactive | inactive | – | inactive | – |
| C=C(C)C(=O)OCC(C)O (configuration not stated) | inactive | inactive | inactive | inactive | inactive | inactive | inactive | inactive | inactive | inactive | – |
| CCc1nc(N)nc(N)c1-c1ccc(Cl)cc1 | 62.1 µM (active) | 10.6 µM (active) and 6.21 µM (active) and 9.69 µM (active) | inactive | inactive | 7.02 µM (active) | inactive | – | 23.7 µM (active) | inactive | inactive and 55.3 µM (active) | – |
| CC(=O)CCC(=O)O | inactive | – | inactive | inactive | inactive | inactive | 15 µM (active) and inactive | inactive | inactive | inactive | – |
| Cc1cc(C)nc(NS(=O)(=O)c2ccc(N)cc2)n1 | inactive | inactive | inactive and 69.4 µM (active) | – | inactive | – | – | – | inactive | inactive | – |
| CN(N=O)C(=O)N[C@@H]1[C@@H](O)[C@H](O)[C@@H](CO)O[C@@H]1O | inactive | inactive | inactive | inactive | inactive | inactive | inactive | inactive | inactive | inactive | – |
| CN[C@H]1CC[C@@H](c2ccc(Cl)c(Cl)c2)c2ccccc21 | 9.44 µM (active) | 6.68 µM (active) | – | – | – | inactive | – | – | inactive | – | – |
| CN(C)C(=O)Nc1ccc(Cl)c(Cl)c1 | inactive | inactive | inactive | inactive | inactive | inactive | inactive | inactive | inactive | inactive | – |
| CCCCCCc1ccc(O)cc1O | 54.6 µM (active) and 54.5 µM (active) | 61.3 µM (active) | inactive | – | inactive | – | – | – | inactive | inactive and 61.1 µM (active) | – |
| CCCCC1(COC(=O)CCC(=O)O)C(=O)N(c2ccccc2)N(c2ccccc2)C1=O | inactive | inactive | inactive | inactive | inactive | inactive | inactive | inactive | inactive | inactive | – |
| CCCCCCCCCCCCCCCC[N+](C)(C)Cc1ccccc1 | 18.8 µM (active) and 14.1 µM (active) and 24.8 µM (active) | 11.9 µM (active) and 8.91 µM (active) and 22.1 µM (active) | inactive | – | 19 µM (active) and 25.3 µM (active) and 31.4 µM (active) | inactive | – | – | inactive | 26.6 µM (active) and 50.1 µM (active) and 27.8 µM (active) | -23.2% (active) |
| Nc1c2c(nc3ccccc13)CCCC2 | inactive | inactive | inactive | inactive | inactive | inactive | inactive and 24.3 µM (active) | – | inactive | inactive | – |
| F[B-](F)(F)F | inactive | inactive | inactive | – | inactive | – | – | – | inactive | inactive | – |

| Compound | Potency [1] | Potency [2] | Potency [3] | Potency [4] | Potency [5] | Potency [6] | Potency [7] | Potency [8] | Potency [9] | Potency (Aromatase (Homo sapiens)) | activity change, negative = inhibition [8] |
| --- | --- | --- | --- | --- | --- | --- | --- | --- | --- | --- | --- |
| CN1[C@@H]2CC(OC(=O)[C@H](CO)c3ccccc3)C[C@H]1[C@@H]1O[C@@H]12 (some centres not stated) | inactive | – | inactive | inactive | inactive | inactive | inactive and 23.7 µM (active) and 48.6 µM (active) | inactive | inactive | – | – |
| C=C1CC[C@H](O)C/C1=C\C=C1/CCC[C@]2(C)[C@@H]([C@H](C)CCCC(C)C)CC[C@@H]12 | 26.6 µM (active) and 48.1 µM (active) | 21.1 µM (active) and 30.4 µM (active) | – | – | inactive | inactive | inactive | inactive | inactive | inactive | – |
| NC1CCCCC1 | inactive | inactive | inactive | inactive | inactive | inactive | inactive | inactive | inactive | inactive | – |
| CCCCCCCC(=O)OCC(COC(=O)CCCCCCC)OC(=O)CCCCCCC | inactive | inactive | inactive | inactive | inactive | inactive | inactive | inactive | inactive | inactive | – |
| Cc1cccc(C)c1 | inactive | inactive | inactive | inactive | inactive | inactive and 1.34 µM [inconclusive] (active) | inactive and 26.5 µM (active) | inactive | inactive | inactive | – |
| NS(=O)(=O)c1cc2c(cc1Cl)NCNS2(=O)=O | inactive | inactive | inactive | inactive | inactive | inactive | inactive | inactive | inactive | inactive | – |
| CC(C)NCC(O)c1ccc(O)c(O)c1 (configuration not stated) | inactive | inactive | inactive | – | inactive | – | – | – | inactive | inactive | – |
| O=C1c2c(O)cccc2Cc2cccc(O)c21 | inactive | inactive | inactive | – | inactive | – | – | – | inactive | inactive | – |
| CCCCNC(=O)NS(=O)(=O)c1ccc(C)cc1 | inactive | inactive | inactive | – | inactive | – | – | – | inactive | inactive | – |
| CC(=O)C(=O)O | inactive | – | – | – | inactive | – | – | – | inactive | inactive | – |
| CC(=O)Nc1c(I)c(NC(C)=O)c(I)c(C(=O)O)c1I | inactive | – | inactive | – | inactive | – | – | – | inactive | – | – |
| Cc1ccc(S(=O)(=O)O)cc1 | inactive | – | inactive | – | inactive | – | – | – | inactive | – | – |
| CCCCCCCCCCCC[N+](C)(C)Cc1ccccc1 | – | 5.31 µM (active) and 9.5 µM (active) and 11.8 µM (active) | inactive | – | 10.7 µM (active) and 24.1 µM (active) and 26.7 µM (active) | – | – | – | inactive and 74.5 µM (active) | 29.8 µM (active) and 42.4 µM (active) and 37.4 µM (active) | – |
| Cn1c(=O)c2c(ncn2C)n(C)c1=O | inactive | – | – | – | inactive | – | – | – | inactive | inactive | – |
| CC(C)C(=O)Nc1ccc([N+](=O)[O-])c(C(F)(F)F)c1 | – | 62.9 µM (active) | inactive | inactive and 49 µM [inhibitor] (active) | inactive | inactive | – | 29.8 µM (active) and 49.9 µM (active) | inactive | inactive and 62.9 µM (active) | – |
| Cc1cn([C@H]2C=C[C@@H](CO)O2)c(=O)[nH]c1=O | – | inactive | inactive | – | inactive | – | – | – | inactive | inactive | – |
| Cc1ncc([N+](=O)[O-])n1C | – | inactive | inactive | inactive | inactive | inactive | inactive | inactive | inactive | inactive | – |
| Cc1c(C(=O)O)c(O)cc2c1C(=O)c1c(O)c([C@@H]3O[C@H](CO)[C@@H](O)[C@H](O)[C@H]3O)c(O)c(O)c1C2=O | 13.3 µM (active) and 59.6 µM (active) and 61.1 µM (active) | – | inactive | inactive | inactive | inactive | inactive | – | 18.8 µM (active) and 29.9 µM (active) and 27.3 µM (active) | – | – |
